From PubChem BioAssay (NCATS)
Results filed as inconclusive are left out. Activity calls are given as the source filed them. Calls follow the shape of the dose curve; as a rule, active = well fitted curve in the direction sought with a large enough effect; inconclusive = small, poorly fitted or top-dose-only effect, or another doubt; inactive = no such curve, though single readings can be large; an effect the other way counts as inactive or inconclusive.

Key:
[1] = molecular target: Glutathione peroxidase 1 (Homo sapiens) (UniProt P07203); assay: Primary qHTS Assay for Inhibitors of Recombinant Selenoprotein Glutathione Peroxidase 1 (GPX1) (AID 1845191); also: nearly all actives have a fitted effect of over 65% in size; as to activity, negative = inhibition: % is scaled to controls: 0 for no effect and ±100 for the full control effect
Sequence of Glutathione peroxidase 1 (Homo sapiens) (P07203 whole entry, looked up): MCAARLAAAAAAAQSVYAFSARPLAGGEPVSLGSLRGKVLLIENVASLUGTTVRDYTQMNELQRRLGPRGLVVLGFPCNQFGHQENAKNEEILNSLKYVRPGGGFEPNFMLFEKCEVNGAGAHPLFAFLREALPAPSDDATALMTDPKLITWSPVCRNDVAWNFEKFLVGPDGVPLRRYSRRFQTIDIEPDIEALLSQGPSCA
Summary of the method: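 GR-coupled assay: compounds preincubated 30 min at room temperature with GPX1, then reaction started with CHP; final 10 nM GPX1, 1 mM GSH, 0.5 mM CHP, 0.5 mM NADPH, 100 nM GR, 0.01% BSA, pH 7.5 Tris buffer. NADPH fluorescence (340/450 nm) read at 0 and 15 min.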

[2] = molecular target: Phospholipid hydroperoxide glutathione peroxidase GPX4 (Homo sapiens) (UniProt P36969); assay: Primary qHTS Assay for Inhibitors of Recombinant Selenoprotein Glutathione Peroxidase 4 (GPX4) (AID 1845192); also: nearly all actives have a fitted effect of over 65% in size; as to activity change, negative = inhibition: series mostly up to about 50 µM; % is scaled to controls: 0 for no effect and ±100 for the full control effect
Sequence of Phospholipid hydroperoxide glutathione peroxidase GPX4 (Homo sapiens) (P36969 whole entry, looked up): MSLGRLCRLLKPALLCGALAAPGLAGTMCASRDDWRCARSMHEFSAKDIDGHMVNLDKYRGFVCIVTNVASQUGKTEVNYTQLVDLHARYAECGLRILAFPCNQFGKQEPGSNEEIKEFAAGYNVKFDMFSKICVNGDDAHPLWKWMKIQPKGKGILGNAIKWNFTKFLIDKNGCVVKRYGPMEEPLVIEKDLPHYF
Summary of the method: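 GR-coupled assay: recombinant GPX4 preincubated 30 min with compound at room temperature; final 200 nM GPX4, 1 mM GSH, 0.5 mM cumene hydroperoxide, 0.5 mM NADPH, 100 nM GR, 0.01% BSA, pH 7.5 Tris. NADPH fluorescence (340/450 nm) read at 0 and 15 min.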

[3] = molecular target: Luciferin 4-monooxygenase (Photinus pyralis) (UniProt P08659); assay: Primary firefly luciferase (FLuc) qHTS assay for identification of artifact compounds. (AID 1845220); also: nearly all actives have a fitted effect of over 60% in size;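 as to activity change, negative = inhibition: series mostly up to about 54 µM; plate controls were DMSO vehicle for no effect and no enzyme for full effect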
Summary of the method: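 D-luciferin and ATP (10 uM each, final) in Tris acetate buffer pH 7.6 were incubated with compounds for 15 min at room temperature. The reaction was started with 10 nM Photinus pyralis luciferase and luminescence read after 5 min. Percent inhibition was fitted to a 4-parameter Hill equation.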

[4] = Primary fluorescence-based thiol-reactive (MSTI) qHTS assay for identification of artifact compounds. (AID 1845221); also: nearly all actives have a fitted effect of over 65% in size; also: potency is read from the fitted curve at half-maximal effect;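 as to activity change, negative = thiol reactive: series mostly up to about 54 µM; thiol-reactive compounds lower the probe fluorescence signal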
Summary of the method: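 MSTI probe at 4 uM final in 2% DMSO/PBS pH 7.4; compounds, 1 h at room temperature in dark. Fluorescence Ex/Em 525/598 nm, normalised to Acetyl-MSTI and MSTI, fitted to 4-parameter Hill.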

[5] = system: Nanoluciferase (engineered Oplophorus gracilirostris luciferase); assay: Primary Nanoluciferase (NLuc) qHTS assay for identification of artifact compounds. (AID 1845222);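 also: series mostly up to about 54 µM; 0% = DMSO and -100% = no enzyme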
Summary of the method: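 Diluted conditioned medium from NLuc-expressing S16 cells treated with compounds for 15 min at room temperature, then Nano-Glo substrate added; luminescence read after 5 min. Percent inhibition versus no-enzyme and DMSO controls fitted to 4-parameter Hill equation.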

[6] = Primary redox qHTS assay for identification of artifact compounds. (AID 1845223);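 also: 0% = DMSO and 100% = reference compound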
Summary of the method: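 Amplex Red (25 uM) and HRP (250 mU/mL) in HBSS, with compounds for 15 min, then 250 uM DTT for 30 min, room temperature, dark. Fluorescence 525/598 nm read; normalized to DMSO and 10 uM DA3003; Hill fit.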

COc1cc(C2OCC3C(c4ccc(OC5OC(CO)C(O)C(O)C5O)c(OC)c4)OCC23)ccc1O (configuration not stated)
inactive: Potency [1] | Potency [2] | Potency [3] | Potency [4] | Potency [5] | Potency [6]

C=C1CCC(OC(C)=O)C2(C)CC3(O)OC(=O)C(C)=C3CC12 (configuration not stated)
inactive: Potency [1] | Potency [2] | Potency [3] | Potency [4] | Potency [5] | Potency [6]

C[C@@H]1O[C@@H](OC[C@H]2O[C@@H](OCCc3ccccc3)[C@H](O)[C@@H](O)[C@@H]2O)[C@H](O)[C@H](O)[C@H]1O
inactive: Potency [1] | Potency [2] | Potency [3] | Potency [5] | Potency [6]
active: Potency [4] 2.6 µM

COC1CCCC/C(C)=C/C2C=C(C)C(C)C3C(CC(C)C)NC(=O)C23C(=O)C1 (configuration not stated)
inactive: Potency [1] | Potency [2] | Potency [3] | Potency [4] | Potency [5] | Potency [6]

OC[C@H]1O[C@@H](OCCc2ccc(O)cc2)[C@H](O)[C@@H](O)[C@@H]1O
inactive: Potency [1] | Potency [2] | Potency [3] | Potency [5] | Potency [6]
active: Potency [4] 11.9 µM

C[C@@]12C[C@]3(O)O[C@H](O1)[C@]1(COC(=O)c4ccccc4)[C@H]3C[C@@]12O[C@@H]1O[C@H](COC(=O)c2ccccc2)[C@@H](O)[C@H](O)[C@H]1O
inactive: Potency [1] | Potency [2] | Potency [3] | Potency [4] | Potency [5] | Potency [6]

CC1(C)CC[C@]2(C(=O)O)CC[C@]3(C)C(=CCC4[C@@]5(C)C[C@@H](O)[C@H](O)C(C)(C)C5CC[C@]43C)[C@@H]2[C@@H]1O (some centres not stated)
inactive: Potency [1] | Potency [2] | Potency [3] | Potency [4] | Potency [5] | Potency [6]

COC(=O)C1(Cc2ccc(O)cc2)OC(=O)C(OC)=C1c1ccc(O)cc1 (configuration not stated)
inactive: Potency [1] | Potency [2] | Potency [3] | Potency [4] | Potency [5] | Potency [6]

C=CC1(C)CC2=CCC3C(C)(C(=O)O)CCCC3(C)C2CC1OC(C)=O (configuration not stated)
inactive: Potency [1] | Potency [2] | Potency [3] | Potency [4] | Potency [5] | Potency [6]

C[C@@H]1O[C@@H](O[C@@H]2[C@@H](O)[C@@H](O)[C@H](O[C@@H]3[C@@H](O)[C@@H](O[C@]4(CO)O[C@H](CO)[C@@H](O)[C@@H]4OC(=O)/C=C/c4ccc(O)cc4)O[C@H](CO)[C@H]3OC(=O)/C=C/c3ccc(O)cc3)O[C@H]2C)[C@H](O)[C@H](O)[C@H]1O
inactive: Potency [1] | Potency [2] | outcome [3] inactive [at 11.6 µM] | activity change, negative = thiol reactive [4] 65.2% [at 11.5 µM] | activity, negative = inhibition [5] 1.58% [at 11.6 µM] | redox activity (% of DA3003) [6] -13.4% [at 11.5 µM]

CC1(C)CC2C3=CCC4C5(C)CCC(OC6OC(C(=O)O)C(O)C(O)C6OC6OC(CO)C(O)C(O)C6OC6OC(CO)C(O)C(O)C6O)C(C)(CO)C5CCC4(C)C3(C)CCC2(C)C(OC2OCC(O)C(OC3OC(CO)C(O)C(O)C3O)C2O)C1O (configuration not stated)
inactive: activity, negative = inhibition [1] -11.2% [at 9.52 µM] | activity change, negative = inhibition [2] -2.61% [at 9.73 µM] | activity change, negative = inhibition [3] -3.45% [at 11.6 µM] | activity change, negative = thiol reactive [4] 89.2% [at 11.5 µM] | activity, negative = inhibition [5] 2.9% [at 11.6 µM] | redox activity (% of DA3003) [6] 10.1% [at 11.5 µM]

O=C(/C=C/c1ccc(O)c(O)c1)OCc1ccccc1O[C@@H]1O[C@H](CO)[C@@H](O)[C@H](O)[C@H]1O
inactive: Potency [1] | Potency [2] | Potency [3] | Potency [5] | Potency [6]
active: Potency [4] 0.922 µM

COC(=O)CC[C@@H](C)[C@H]1CC[C@H]2[C@@H]3CC(=O)[C@H]4C[C@H](OC(C)=O)CC[C@]4(C)[C@H]3CC[C@]12C
inactive: Potency [1] | Potency [2] | Potency [3] | Potency [4] | Potency [5] | Potency [6]

CC[C@H]1OC(=O)C[C@@H](O)[C@H](C)[C@@H](O[C@@H]2O[C@H](C)[C@@H](O)[C@H](N(C)C)[C@H]2O)[C@@H](CCN2C[C@H](C)C[C@H](C)C2)C[C@@H](C)C(=O)/C=C/C(C)=C/[C@@H]1CO[C@@H]1O[C@H](C)[C@@H](O)[C@@H](OC)[C@H]1OC
inactive: Potency [1] | Potency [2] | Potency [3] | Potency [4] | Potency [5] | Potency [6]

COC(=O)[C@H](OC(C)=O)[C@H]1C(C)(C)C(=O)[C@H]2CC3=C4CC(=O)O[C@@H](c5ccoc5)[C@]4(C)CCC3[C@@]1(C)C2=O (some centres not stated)
inactive: Potency [1] | Potency [2] | Potency [3] | Potency [4] | Potency [5] | Potency [6]

c1nc(NC2CCCCCC2)c2cc(CNC[C@H]3CCCO3)sc2n1
inactive: Potency [1] | Potency [2] | Potency [3] | Potency [4] | Potency [5] | Potency [6]

C=CC(C)(C)C1(CC2NC(=O)C3CCCN3C2=O)C(=O)Nc2cc3c(cc21)C=CC(C)(C)O3 (configuration not stated)
inactive: Potency [1] | Potency [2] | Potency [3] | Potency [4] | Potency [5] | Potency [6]

CC1OC(O[C@H]2[C@@H](O)C[C@@]3(C)C([C@H](O)C[C@]4(C)C3CC=C3C5CC(C)(C)CC[C@]5(C(=O)OC5OC(CO)C(O)C(O)C5OC5OCC(OC6OCC(OC7OCC(O)C(O)C7O)C(O)C6O)C(OC6OCC(O)(CO)C6O)C5O)CC[C@]34C)[C@]2(C)CO)C(O)C(O)C1O (some centres not stated)
inactive: activity, negative = inhibition [1] -3.12% [at 9.52 µM] | activity change, negative = inhibition [2] -6.84% [at 9.73 µM] | activity change, negative = inhibition [3] 2.08% [at 11.6 µM] | activity change, negative = thiol reactive [4] 280% [at 11.5 µM] | activity, negative = inhibition [5] 3.85% [at 11.6 µM] | redox activity (% of DA3003) [6] 1.03% [at 11.5 µM]

CC(C)(O)c1ccc2c(c1)C(O)CC1C(C)(C(=O)O)CCCC21C (configuration not stated)
inactive: Potency [1] | Potency [2] | Potency [3] | Potency [4] | Potency [5] | Potency [6]

O=C1CC(c2ccc([N+](=O)[O-])cc2)=NN1c1ccccc1
inactive: Potency [1] | Potency [2] | Potency [3] | Potency [5] | Potency [6]
active: Potency [4] 4.74 µM

C=C1C(=O)O[C@H]2[C@H]1[C@@H](OC(=O)C(C)CO)C[C@@]1(C)[C@H](O)CCC(=O)[C@H]21 (some centres not stated)
inactive: Potency [1] | Potency [2] | Potency [3] | Potency [4] | Potency [5] | Potency [6]

C[C@@H]1CC[C@H]2C(C)(C)[C@H](O)[C@H](O)C[C@]2(C)[C@@]12Cc1c(O)cc3c(c1O2)CNC3=O
inactive: Potency [1] | Potency [2] | Potency [3] | Potency [4] | Potency [5] | Potency [6]
